# Where a name gives a salt, the structure may show the parent alone.
# System: HEK293FT dCK*-IKZF1
# Assay: relative growth recovery (pomalidomide 10 uM = 100%, DMSO = 0%); higher = more growth rescue (IKZF1 fusion degradation)
# Conditions: compound concentration: 5 uM; AraC concentration: 0.3 uM; overnight pretreatment + 4 days AraC
# Procedure, shortened: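 HEK293FT cells stably expressing a dCK*-IKZF1 fusion (300/well, 384-well) received 5 μM compound 2 h after seeding. After overnight at 37 °C they received a nucleoside suicide substrate at 0.3 μM plus medium for 4 days. On day 5, Hoechst 33342-stained nuclei were counted by whole-well imaging. Growth recovery was normalised per plate to a reference degrader (100%) and vehicle (0%); values are means of duplicates run on different days.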
row,Compound,relative growth recovery [%]
1,O=S(=O)(O)CCCS(=O)(=O)O,-1.31
2,COc1ccc(NS(=O)(=O)c2ccc(N=Nc3ccc(O)c(C(=O)O)c3)cc2)nn1 [salazodine],-2.83
3,COC(=O)Nc1nc2ccc(C(=O)c3ccccc3)cc2[nH]1,-10.6
4,O=C1Nc2ccccc2/C1=C1/Nc2ccccc2/C1=N\O [indirubin-3-monoxime],1.19
5,O=C1Nc2cc(Br)ccc2/C1=C1/Nc2ccccc2/C1=N\O [3-inhibitor],-4.43
6,Oc1c(Cl)cc(Cl)c(Cl)c1Cc1c(O)c(Cl)cc(Cl)c1Cl [Hexachlorophene],-1.27
7,Nc1ccc(-c2ccc3ncc4ccc(=O)n(-c5cccc(C(F)(F)F)c5)c4c3c2)cn1 [torin-2],-12.2
8,COc1ccc(CCN(C)CCc2ccc(OC)c(OC)c2)cc1OC,1.83
9,CNCCC(Oc1ccc(C(F)(F)F)cc1)c1ccccc1 (stereo not given) [Fluoxetine HCl],1.15
10,S=C(NCc1ccc2c(c1)OCO2)N1CCN(c2ncnc3c2oc2ccccc23)CC1 [Amuvatinib (MP-470)],-0.14
11,O=C(O)c1ccccc1-c1c2cc(I)c(=O)c(I)c-2oc2c(I)c(O)c(I)cc12,-1.36
12,Cc1ccc2c(=O)c3ccccc3n(CCCN)c2c1C,-14.4
13,O=C1NC(=O)/C(=C/c2ccc(-c3ccc(F)cc3O)o2)S1,-0.795
14,CC[C@H](C)[C@H]1O[C@]2(CC[C@@H]1C)C[C@@H]1C[C@@H](C/C=C(\C)[C@@H](O[C@H]3C[C@H](OC)[C@@H](O[C@H]4C[C@H](OC)[C@@H](O)[C@H](C)O4)[C@H](C)O3)[C@@H](C)/C=C/C=C3\CO[C@@H]4[C@H](O)C(C)=CC(C(=O)O1)[C@]34O)O2 (stereo not given in full) [Ivermectin],0.635
15,C[C@H]1COC2=C1C(=O)C(=O)c1c2ccc2c1CCCC2(C)C [Cryptotanshinone],-0.045
16,COc1cc(NC(=O)c2ccc(-c3ccc(Cl)cc3)o2)cc(OC)c1,7.22
17,Clc1ccc(COC(Cn2ccnc2)c2ccc(Cl)cc2Cl)c(Cl)c1 (stereo not given),-6.23
18,CC[C@@]1(O)C(=O)OCc2c1cc1n(c2=O)Cc2cc3c(N)cccc3nc2-1 [9-aminocamptothecin],-12.4
19,Nc1ncnc2c1c(-c1cnc3[nH]ccc3c1)nn2C1CCCC1,-11.3
20,Oc1c(Cl)cc(Cl)cc1Sc1cc(Cl)cc(Cl)c1O,-1.73
21,"Nc1ncnc2c1ncn2[C@@H]1O[C@H](COP(=O)(O)OP(=O)(O)OP(=O)(O)OP(=O)(O)OC[C@H]2O[C@@H](n3cnc4c(N)ncnc43)C(O)C2O)C(O)C1O (stereo not given in full) [P1,P4-DI(adenosine-5')tetraphosphate ammonium salt]",1.01
22,O=C1c2c(O)ccc(O)c2C(=O)c2c(NCCNCCO)ccc(NCCNCCO)c21,-13.7
23,CSc1ccc2c(c1)N(CCC1CCCCN1C)c1ccccc1S2 (stereo not given) [Thioridazine HCl],-2.37
24,COc1cc(NS(C)(=O)=O)ccc1Nc1c2ccccc2nc2ccccc12,-13.2
25,CC(C)(C)CC(C)(C)c1ccc(OCCOCC[N+](C)(C)Cc2ccccc2)cc1,-0.695

# From the supplement of paper PMC12340641
